# Compound activity deposited in PubChem BioAssay by Columbia University Molecular Screening Center.
# Shown is part of a subset that was picked to be rich in hits.
# VCAM1 TNFa pot: TNF alpha stimulated VCAM1 expression potentiation | HUVEC TNFa-stimulated VCAM-1 immunofluorescence, high-content imaging; scaled per plate to unstimulated/TNFa-only wells | activation, % at 2 µM | hit rate 0.19% among 93,000 | AID 808;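 active = activation above the screen mean plus 3 SD, with well images confirming the hit on visual review, cut at about 28% in these data, passing the limit was not always enough; inconclusive = activation above that limit but images do not confirm it; inactive = activation not above that limit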;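 also: signal is the number of cytoplasmic VCAM-1 stained grains per positive cell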
# VCAM1 pot confirm: potentiators of TNFa-induced VCAM1 expression, confirmation, imaging, HUVEC, triplicate retest. shares compounds with VCAM1 TNFa pot. activation, % at 2 µM. 230 tested, under 10 active. AID 1034. HUVEC TNFa-stimulated VCAM-1 immunofluorescence imaging;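 active = activation above 30% in triplicate retests at 2 µM, then confirmed by visual review of the well images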;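 also: scaled per plate between unstimulated and TNFa-stimulated DMSO control wells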
# * hit, by the source's call; ? = inconclusive.
SMILES,VCAM1 TNFa pot,others
O=C(CCNS(=O)(=O)c1ccc(Cl)cc1)N1CCC2(O)CCCCC2C1 (stereo unspecified),-3,
CCOC(=O)Cc1nnc(NC(=O)COc2ccc(OC)cc2)s1,-1,
COc1cc(C(=O)NCc2nnc(SCC(=O)Nc3cc(C)cc(C)c3)o2)cc(OC)c1OC,5,
O=C(CSc1nc2ccccc2[nH]1)Nc1ccccc1N1CCOCC1,48*,VCAM1 pot confirm=-6
CCOc1nc(-c2ccccc2)ccc1-c1noc(COC)n1,?,VCAM1 pot confirm=-10
CCOC(=O)C(NC(C)=O)(Nc1ccc(S(=O)(=O)Nc2ccncn2)cc1)C(F)(F)F (stereo unspecified),0,
COc1ccc(-n2ccnc2SCC(=O)Nc2ccccc2)cc1,81*,VCAM1 pot confirm=-12
Cc1ccccc1S(=O)(=O)Nc1nc2ccccc2nc1NCCO,-9,
O=S(=O)(Nc1ccc(-n2cccc2)cc1)c1ccccc1,-40,
O=C(NCc1ccccc1)c1ccc(C(=O)N(C2CCCCC2)C2CCCCC2)cc1,1,
COc1ccc(NC(=O)CSc2nccc(C)n2)cc1,32,
O=C(CCCN1C(=O)c2ccccc2C1=O)Nc1sc2c(c1C(=O)NCc1ccco1)CCC2,21,
O=C(Cn1nc(Cc2ccncc2)c2ccccc2c1=O)N1CCc2ccccc2C1,-3,
COc1ccc(C(=O)N[C@H](C(=O)NCC2CCCCC2)C(C)C)cc1,-18,
CC1(C)Cc2c(sc(NC(=O)c3ccc(Br)o3)c2C#N)CO1,-2,
CCOc1ccc(Oc2ccc(-c3nnc(-c4ccccc4)o3)cc2[N+](=O)[O-])cc1,-3,
CCc1nnc(NC(=O)c2ccc3c(c2)C(=O)N(CC(C)C)C3=O)s1,-14,
Fc1ccccc1/C=C1\CCCC2=C1Nc1nnnn1C2c1ccccc1F (stereo unspecified),-5,
c1ccc(CSc2nnc(-c3ccncc3)o2)cc1,58*,VCAM1 pot confirm=-13
CCCNS(=O)(=O)c1ccc(NC(=O)c2ccccn2)cc1,-3,
Cc1nc2ccc(F)cc2cc1C(=O)NCC1CCCO1 (stereo unspecified),-12,
O=C(NCC1COc2ccccc2O1)c1cc2ccccc2o1 (stereo unspecified),-16,
C=CCSc1nnc2c(n1)OC=Nc1ccccc1-2,14,
CC(=O)/C(=N/Nc1cccc(C)c1)N1CCOCC1,1,
COCCNC(=O)CC(c1ccccc1)c1ccccc1,11,
SMILES,VCAM1 TNFa pot,others
CC(C)Cn1cc(C(=O)NCCCOC(C)C)c2c3ccccc3n(C)c2c1=O,-9,
COC(=O)c1cc(C#N)c(Oc2ccc(F)cc2)nc1C,-8,
CCCCCCNC(=O)CC(c1ccccc1)c1cc(Br)ccc1O (stereo unspecified),10,
CCC(C)COC(=O)C(C#N)c1nc2ccccc2nc1N1CCCCC1 (stereo unspecified),36*,VCAM1 pot confirm=-17
Cc1cc(C)c(C(N)=O)c(Nc2cccc3ccccc23)n1,-1,
O=C1CSC(c2ccccn2)N1c1ccccc1 (stereo unspecified),34*,VCAM1 pot confirm=-16
O=C(Oc1ccc(Cl)cc1N1C(=O)CCC1=O)c1ccco1,-9,
Cc1nnc(NC(=O)CSc2nccn2C)s1,6,
CS(=O)(=O)N(CC(=O)NCc1ccncc1)Cc1ccc(Cl)cc1,-15,
Cc1sc2nc(SCc3nc(-c4cccs4)no3)n(-c3ccccc3)c(=O)c2c1C,3,
O=S(=O)(C/C(=C/CO)S(=O)(=O)c1ccccc1)c1ccccc1,-86,
OC(CN1C2=NCCN2c2ccccc21)c1ccc2c(c1)OCO2 (stereo unspecified),-6,
CCOC(=O)Cc1nnc(NC(=O)CC)s1,-1,
CN(C)c1oc(-c2cccs2)nc1C#N,0,
CCOC(=O)CNC(=O)c1cc(C)oc1C,-3,
O=C(COC(=O)c1ccncc1)NC(=O)C1CCCCC1,2,
c1ccc(-c2nnc(CSc3nncs3)o2)cc1,-93,
CN(C)NC1CCS(=O)(=O)C1 (stereo unspecified),-1,
O=C(O)c1cc2ccc3ccccc3c2oc1=O,-26,
O=C(/C=C/c1cccs1)c1cc(F)ccc1OC(=O)N1CCOCC1,-4,
CCN(CC)C(=O)CSc1nc(N)c(C#N)c(-c2cccs2)c1C#N,-13,
CN(C(=O)c1ccc(Cl)cc1)C1=CCCCC1CCC#N (stereo unspecified),2,
CC1(C)C(c2cccs2)=[N+]([O-])C2(CCCCC/C2=N\NC(N)=O)N1O (stereo unspecified),15,
O=C(Nc1ccc2oc(-c3ccccc3)nc2c1)c1ccc2c(c1)OCCO2,30*,VCAM1 pot confirm=-10
CSc1cc(C)n(-c2ccccc2)c(=S)c1C(C)=O,72*,VCAM1 pot confirm=-16
SMILES,VCAM1 TNFa pot,others
O=c1c2cnn(-c3ccccc3)c2ncn1/N=C/c1ccncc1,0,
Cc1ccc(S(=O)(=O)NCc2nnc(SCC(=O)Nc3cccc(C)c3C)n2C)cc1,7,
Cc1ccc(S(=O)(=O)CCc2nc3ccccc3s2)cc1C,8,
COc1ccc(NS(=O)(=O)c2ccc(C)c(C(=O)O)c2)cc1,-7,
Cc1nc(-c2ccccc2)cc(N2CCCC2)n1,61*,VCAM1 pot confirm=-8
COc1ccccc1-c1cc2ccccc2[nH]1,9,
O=C(CN1C(=O)c2ccccc2C1=O)NCC1COc2ccccc2O1 (stereo unspecified),-17,
Cc1ccc(N(C)C(=O)N2CCN(S(=O)(=O)c3ccc(C)c(C)c3)CC2)cc1,-4,
COc1cccc(Cn2cnc3c(NS(=O)(=O)c4cccc(Cl)c4Cl)c(C)c(C)cc32)c1,-1,
O=C(N1CCOCC1)N1CCN(S(=O)(=O)N2CCOCC2)CC1,22,
CC(C)C(=O)Nc1nc2c(ncn2C2CC(O)C(CO)O2)c(=O)[nH]1 (stereo unspecified),30*,VCAM1 pot confirm=-7
COc1ccc(OC)c(-n2c(-c3cccc(O)c3)n[nH]c2=S)c1,-7,
OCc1csc(=Nc2ccccc2)n1-c1ccccc1,-4,
CN(Cc1ccccc1)S(=O)(=O)c1ccc(NC(=S)NC(=O)C2CCCC2)cc1,-48,
Cc1cccc(-c2noc(CCc3ccccc3)n2)c1,3,
CCC(=O)Nc1cccc(C(=O)/C=C/c2cc(Br)ccc2OC)c1,-69,
CC(=O)c1c(C(C)=O)c(C)n(-c2nc(-c3ccccc3)c(C)s2)c1C,-12,
CC(=O)Oc1oc(-c2ccccc2)nc1/C=N/c1ccccn1,89*,VCAM1 pot confirm=-4
CC(C)(C)C(=O)/C(=C\c1cccc([N+](=O)[O-])c1)n1cncn1,-90,
O=C1CN=C(Nc2cccc(C(F)(F)F)c2)N1C1CCCC1,7,
CCc1nnc(NC(=O)c2ccc(OC)cc2OC)s1,64*,VCAM1 pot confirm=-1
CCc1ccc(NC(=O)Cn2c(=O)n(CCCC(=O)NCc3ccco3)c(=O)c3ccccc32)cc1,?,VCAM1 pot confirm=-16
O=C(/C=C(\c1ccc(Cl)cc1)n1cncn1)c1ccc(Cl)cc1,-7,
Cc1ccc(N2CN=c3s/c(=C\c4cccnc4)c(=O)n3C2)cc1,98*,VCAM1 pot confirm=1
Cc1ccc(-n2c(N)c(C(=O)NCc3cccnc3)sc2=S)cc1,-6,
O=C(COc1ccccc1)Nc1ccc(OC(F)(F)C(F)F)c(NC(=O)COc2ccccc2)c1,-4,
Cc1cccn2cc(CNC(=O)C3CCCCC3)nc12,60*,VCAM1 pot confirm=-14
Cc1ccc(CCN2CC(C(=O)NCCCOC(C)C)CC2=O)cc1 (stereo unspecified),2,
